# FLuc modulator = firefly luciferase modulation, counter-screen for miR-21 project. purified FLuc, Km substrates, luminescence inhibition. P08659. AID 588342. Potency, µM (highest dose often 57.5 µM), for inactives: at the highest dose activity change, negative = inhibition, hits mostly inhibitors. hit rate 6.9% among 360,000;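 further: plate controls were vehicle for no effect and reference inhibitor for full effect; nearly all actives have a fitted effect of over 55% in size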
# Target sequence (P08659 whole entry, looked up): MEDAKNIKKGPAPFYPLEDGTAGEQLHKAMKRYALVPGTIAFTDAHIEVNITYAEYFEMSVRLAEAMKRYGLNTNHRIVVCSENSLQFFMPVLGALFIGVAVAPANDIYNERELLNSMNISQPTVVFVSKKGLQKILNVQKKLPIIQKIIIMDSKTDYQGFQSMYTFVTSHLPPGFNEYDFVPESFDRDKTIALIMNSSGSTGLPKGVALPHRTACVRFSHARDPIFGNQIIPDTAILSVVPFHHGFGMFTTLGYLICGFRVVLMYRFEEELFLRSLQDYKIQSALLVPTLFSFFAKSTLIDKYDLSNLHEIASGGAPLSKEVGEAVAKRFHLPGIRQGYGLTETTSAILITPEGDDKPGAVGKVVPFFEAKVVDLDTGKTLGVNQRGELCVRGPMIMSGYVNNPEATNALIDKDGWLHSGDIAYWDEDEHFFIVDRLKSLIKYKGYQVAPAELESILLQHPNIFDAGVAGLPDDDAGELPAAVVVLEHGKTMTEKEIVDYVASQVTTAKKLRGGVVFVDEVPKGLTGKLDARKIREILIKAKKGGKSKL
#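 Purified P. pyralis luciferase, 10 nM final, with Km-level 10 uM D-luciferin and 10 uM ATP in 50 mM Tris acetate pH 7.5, 10 mM Mg acetate, 0.01% Tween-20, 0.05% BSA; 6-point qHTS titration about 60 µM downward; luminescence read.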
# ELG1 genotox = inducers of genotoxicity in HEK293T ELG1-luciferase cells. HEK293T ELG1-luciferase reporter, luminescence, 16 h. hit rate 1.3% among 330,000. Potency, µM (top dose mostly 46 µM), without a hit: at the top dose activity change, positive = activation, most hits filed as activators; further: % of control where 0% means no effect; nearly all actives have a fitted effect of over 60% in size
#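 Quantitative HTS format in 1536-well plates. HEK293T ELG1-luciferase reporter cells receive test compound and are incubated 16 hr at 37 °C, 5% CO2; ONE-Glo added, 30 min room temperature, then luminescence read.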
# SMN2 splice up = enhancers of SMN2 splice variant expression. Potency, µM (highest dose often 46.1 µM), for the others: at the highest dose activity change, positive = activation, actives largely listed as activators. HEK293 SMN2-luciferase splicing reporter, luminescence, 30-36 h. hit rate 2.8% among 210,000; further: % of control where 0% means no effect; nearly all actives have a fitted effect of over 55% in size
#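 HEK293 cells carry an SMN2 […]–luciferase reporter in which exon 7 inclusion puts luciferase in frame. Cells were plated 10-12 h before compound addition, then incubated 30-36 h at 37C. ONE-Glo luminescence was read; sodium butyrate at 4.5 mM final served as control.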
# Rab9 promoter act = activators of Rab9 promoter | hit rate 2.8% among 320,000 | Potency, µM (series often up to 9.22 µM), without a hit: at the highest dose activation, negative = inhibition, usual class: activators | Huh7 Rab9 promoter-luciferase reporter, luminescence, 24 h; further: % of control where 0% means no effect; nearly all actives have a fitted effect of over 60% in size
#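 Cells were plated at 1500 per well in reduced-serum medium with 10% FBS and left 2 h. Compound in DMSO was then added for 24 h at 37 °C. Reporter signal was read by luminescence after 10 min with luciferase detection reagent.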
# ELG1 DNA repair = ELG1-dependent DNA repair inhibition | HEK293T ELG1-luciferase reporter, luminescence, 16 h; DNA damage induced by 5-fluorouridine | Potency, µM (doses to about 46.1 µM), for the others: at the highest dose activity change, negative = inhibition, most hits filed as inhibitors | hit rate 2.3% among 330,000 | AID 504467; further: on the % scale 0 is the no-effect control and ±100 the full control effect; nearly all actives have a fitted effect of over 55% in size
#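 Cells (2,000 per well) received 5-fluorouridine plus test compound or DMSO and were incubated 16 hr at 37 °C, 5% CO2. Luciferase activity was read by luminescence 30 min after ONE-Glo addition; signal suppression marked inhibition of damage-induced ELG1 function.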
# NPC1 promoter act = activators of NPC1 promoter. Huh7 NPC1 promoter luciferase reporter, 24 h. Potency, µM (top dose mostly 9.22 µM), without a hit: at the top dose activation, most hits filed as activators. hit rate 2.4% among 320,000. AID 485313; further: % of control where 0% means no effect; nearly all actives have a fitted effect of over 60% in size
#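 Stably transfected Huh7 (NPC1 promoter→luciferase), 1500 cells/well in Opti-MEM + 10% FBS, 2 h settle, then compound 24 h at 37 °C. Luminescence after 10 min with Amplite reagent.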
# Starred values were filed as active, the others as inactive; ? = inconclusive; . = no result shown; [ ] = another dose, or the depositor's remark. In the library only some 9.4% were active in any assay of this set; here they are far more common. The call rests on the fitted dose curve; in most records, active means well fitted curve in the direction sought with a large enough effect; inconclusive means small, poorly fitted or top-dose-only effect, or another doubt; inactive means no such curve, though single readings can be large; an effect the other way counts as inactive or inconclusive. Potency means the concentration at half of the fitted maximal effect.
SMILES,FLuc modulator,ELG1 genotox,SMN2 splice up,Rab9 promoter act,ELG1 DNA repair,NPC1 promoter act
NC(=O)[C@H]1CC2(CC(c3cccc(NC(=O)COc4ccc(Cl)cc4)c3)=NO2)CN1C(=O)CC(c1ccccc1)c1ccccc1 (stereo partly drawn),?,-13.4%,.,-10.7%,?,-9.7%
COc1ccc(CN2CCN(C(=O)CCC(=O)Nc3nnc(CC(C)C)s3)CC2)cc1F,-2.0%,-1.9%,.,-21.7%,5.8µM*,-7.9%
O=C(O)CN1C(=O)C(=O)N(Cc2ccc(C(F)(F)F)cc2)C1=O,0.8%,-0.3%,.,-5.5%,13.7%,0.0%
COC(=O)c1ccc(NC(=O)c2ccccc2NS(C)(=O)=O)cc1,12µM*,-3.6%,6.1%,1.4%,19.0%,0.2%
Cc1ccc(Cn2c(C)c3cnn(CC(=O)N4CCN(c5ccc(F)cc5)CC4)c(=O)c3c2C)cc1,?,.,-8.0%,.,.,.
COc1ccc(C(=O)OCC(=O)c2ccc(C3CCCCC3)cc2)cc1,-13.4%,6.51µM*,-84.5%,-23.8%,11.4%,-10.5%
CSc1ccc(/C=C/C(=O)Nc2ccccc2)cc1,0.239µM*,-4.0%,3.16µM*,0.316µM*,?,0.316µM*
COc1ccccc1CNC(=O)c1ccc(-c2nc(CS(=O)c3ccc(C)cc3)c(C)o2)cc1 (stereo not drawn),-17.4%,.,.,.,.,.
CN1CCN(C(=S)NC(=O)c2ccc(C(C)(C)C)cc2)CC1,?,1.0%,-1.0%,-0.3%,8.3%,-1.8%
O=C(N/N=C/c1cccc([N+](=O)[O-])c1)c1c[nH]c2ccccc12,16.9µM*,11.5%,.,?,4.2%,2.24µM*
COc1ccc(-c2nnc(SCC(=O)Oc3ccc(C)cc3)o2)cc1,?,-0.2%,8.1%,-0.1%,12.0%,-0.4%
Cc1c(Cl)cccc1NC(=O)Nc1ccc2snnc2c1,?,.,5.4%,.,.,.
COc1cccc(NC(=O)Nc2ccc3nc(N4CCN(C)CC4)cc(C)c3c2)c1,12µM*,.,.,.,.,.
O=C(c1ccc(NS(=O)(=O)c2cccc([N+](=O)[O-])c2)cc1)N1CCN(C(=O)c2ccco2)CC1,1.4%,1.1%,.,-3.4%,12.2%,-3.7%
CCC/C=C(\CCC)C(NS(=O)(=O)CC12CCC(CC1=O)C2(C)C)c1ccc(C(=O)OC)cc1 (stereo not drawn),.,.,-24.6%,.,.,.
CCc1ccc(NC(=O)c2cc3c(COC(C)=O)cnc(C)c3oc2=O)cc1,-2.1%,.,.,.,.,.
O=C(CCOc1ccccc1)N(Cc1cccnc1)c1nc2c(F)cc(F)cc2s1,4.5%,.,.,.,.,.
CC(/C=N/Nc1nc2ccccc2[nH]1)=C\c1ccccc1,0.675µM*,0.82µM*,2.51µM*,0.398µM*,?,0.501µM*
COC(=O)c1sccc1NC(=O)c1cc2c(s1)CCCC2,8.49µM*,3.6%,7.6%,?,?,26.1%
CC(C)Oc1cccc(C(=O)NC2=NCCS2)c1,19µM*,-17.3%,5.01µM*,3.98µM*,?,3.16µM*
O=C(NC(=S)Nc1ccccc1Br)c1ccco1,10.7µM*,?,.,?,?,?
O=C(CN1C(=O)COc2ccc(S(=O)(=O)N3CCCCCC3)cc21)NCCc1ccccc1,-11.6%,.,.,.,.,.
Cn1c(SCC(=O)N/N=C/c2cc([N+](=O)[O-])ccc2O)nnc1-c1ccccc1,-2.2%,5.2%,.,-2.0%,9.2µM*,-2.4%
CCSc1ncc(Cl)c(C(=O)Nc2ccc(S(=O)(=O)N3CCCCC3)cc2)n1,-1.3%,.,-39.4%,.,.,.
O=C(Nc1ccccc1C(=O)Nc1nncs1)c1ccccc1,21.3µM*,-8.5%,.,-2.1%,20.6µM*,-3.0%
SMILES,FLuc modulator,ELG1 genotox,SMN2 splice up,Rab9 promoter act,ELG1 DNA repair,NPC1 promoter act
Cc1nc(-c2ccc(NC(=O)c3ccccc3Br)cc2)cs1,6.01µM*,?,15.8µM*,2.82µM*,?,?
CN(C)CCNC(=S)Nc1ccc(F)c(F)c1F,-0.3%,-0.2%,-2.2%,-1.8%,5.3%,-1.1%
CCCCCOc1ccc(CN2CCOCC2)cc1Cl,6.75µM*,14.1µM*,?,3.55µM*,?,3.16µM*
CCCCc1ccc(NC(=S)N2CCN(C(=O)OCC)CC2)cc1,2.8%,0.8%,.,2.7%,-7.0%,0.8%
CCOC(=O)CSc1nnc(-c2ccc(OC)cc2)o1,16.9µM*,.,-0.3%,.,.,.
CC(C)C(=O)Nc1ccc(-c2nc3ccccc3c(=O)o2)cc1,0.301µM*,-1.1%,.,2.6%,11.0%,8.9%
O=C(COC(=O)c1ccncc1)c1ccc(Br)cc1,7.57µM*,-1.5%,.,-4.4%,-2.2%,-0.8%
N/C(=N\OC(=O)c1ccc(Cl)cc1Cl)c1cccnc1,1.2µM*,2.59µM*,.,1.58µM*,?,1.41µM*
COc1cc(-c2cc(C(=O)Nc3ccc(S(=O)(=O)Nc4ncccn4)cc3)c3ccccc3n2)cc(OC)c1OC,?,-0.4%,.,11.7%,-15.1%,-2.8%
COc1ccc(-c2cn(Cc3ccc(C)cc3)nn2)cc1,?,?,.,2.82µM*,?,3.98µM*
N/C(=N\OC(=O)c1ccc(Br)cc1)c1ccncc1,4.78µM*,?,?,?,?,?
COC(=O)CSc1nnc(SCc2ccc(Cl)cc2)s1,16.9µM*,1.8%,-9.2%,-3.5%,?,-0.1%
COc1ccccc1-n1c(C)cc(/C=C2\C(=N)N3N=C(CC(=O)N4CCOCC4)SC3=NC2=O)c1C,23.9µM*,7.0%,.,-1.6%,-5.6%,4.2%
O=C(O)/C(=C\c1ccccc1)Cc1ccccc1,.,.,-7.4%[9.22 µM],.,.,.
CC(C)c1ccc2oc(-c3ccc(NC(=O)c4cccc(Br)c4)cc3)nc2c1,-12.1%,.,-14.0%,.,.,.
O=C(Nc1cccc(Cl)c1)c1ccc2c(c1)OCCO2,1.07µM*,2.06µM*,.,1.78µM*,?,1.26µM*
COc1ccc(-c2coc3cc(O)ccc3c2=O)cc1OC,19µM*,?,27.5%,?,?,?
COc1ccccc1-c1cc(-c2ccccc2)nc(=O)[nH]1,-0.2%,0.6%,.,-2.2%,0.0%,1.0%
CC1=CN2C(=N)/C(=C/c3ccc(Sc4ccc(Cl)cc4)o3)C(=O)N=C2S1,-0.8%,-1.2%,-35.6%,0.9%,1.3%,-2.4%
O=C(CCCc1cccs1)Nc1ccc2c(c1)OCO2,10.7µM*,?,14.1µM*,2.82µM*,?,2.24µM*
Cc1ccccc1NC(=O)c1nnn(-c2ccc3c(c2)OCCO3)c1N,6.01µM*,4.9%,.,0.891µM*,?,1.26µM*
NC(=O)[C@@H]1CC2(CC(c3cccc(NC(=O)CC(c4ccccc4)c4ccccc4)c3)=NO2)CN1C(=O)COc1ccc(Cl)cc1 (stereo partly drawn),-1.8%,-8.4%,.,-11.4%,13µM*,-14.9%
Cc1cc(=O)[nH]c2c(C)cc(S(=O)(=O)NCc3ccccc3)cc12,1.9%,-1.2%,.,2.1%,-5.7%,3.2%
Cc1ccc(CCNC(=O)c2cn(C)c3ccc(S(=O)(=O)N4CCCCC4)cc3c2=O)cc1,1.9%,.,-5.2%,.,.,.
Cc1ccc(NC(=O)CCc2c(C)nn(-c3ccc(N4CCCCC4)nn3)c2C)cc1F,3.38µM*,?,.,3.98µM*,?,2µM*

# From PubChem
